Measured values taken from PubChem BioAssay (EPA / NIEHS).
The source holds several records for some structures; these can differ, active in one and inactive in another. Active and inactive are the calls of the source. Rule for the calls: active = hit-call score of the fitted dose curve at least 0.9, where 1 is the maximum; inactive = score below 0.9.

Each compound was assayed on TIMP metallopeptidase inhibitor 2 (TIMP2), TIMP2 (gene 7077) (assay: BSK_KF3CT_TIMP2: BioMAP Diversity Plus: KF3CT Assay for TIMP metallopeptidase inhibitor 2 (TIMP2) Biomarker Activity (AID 2283071)). Conditions: primary human keratinocytes with fibroblasts; actives raise or lower the signal.
Procedure: BSK_KF3CT is a cell-based, multiplexed-readout assay that uses keratinocytes and foreskin fibroblasts, a human skin primary cell co-culture, with measurements taken at 24 hours after chemical dosing in a 96-well plate.BSK_KF3CT_TIMP2 is an assay component measured in the BSK_KF3CT assay. It measures TIMP-2 antibody related to regulation of gene expression using ELISA technology.Data from the assay component BSK_KF3CT_TIMP2 was analyzed into 1 assay endpoint. This assay endpoint, BSK_KF3CT_TIMP2, was analyzed with bidirectional fitting relative to DMSO as the negative control and baseline of activity. Using a type of binding reporter, gain or loss-of-signal activity can be used to understand changes in the signaling as they relate to the gene TIMP2. Furthermore, this assay endpoint can be referred to as a primary readout, because this assay has produced multiple assay endpoints where this one serves a signaling function. To generalize the intended target to other relatable targets, this assay endpoint is annotated to the protease inhibitor intended target family, where the subfamily is metalloproteinase inhibitor.
The levels of cell surface (or secreted, indicated by the prefix "s") biomarker endpoints were measured by ELISA. Overt cytotoxicity to cells in confluent adherent cultures (all systems other than the BT system) was assessed by measuring total protein levels using sulforhodamine B (SRB) staining in parallel cultures at the time of biomarker measurements, indicated as SRB endpoints. For proliferation assays for adherent cell types, individual cell types are cultured at sub-confluence and relative cell numbers quantified by SRB staining at time points optimized for each system (48 h: 3C and CASM3C systems; 72 h: BT and HDF3CGF systems; 96 h: SAg system). SRB was performed by staining cells with 0.1% SRB after fixation with 10% TCA and reading wells at 560 nm.Viability and proliferation of PBMC (T cells) was quantified by Alamar Blue reduction for the SAg and BT systems. For PBMC viability (referred to as PBMC Cytotoxicity within the assay endpoint names), cells were plated (75,000/well in a 96-well plate) and then chemical samples added for 1 h before addition of activators, SEB and TSST-1 (20 ng/mL final concentration each). Cells were incubated for 90 h. Then, Alamar Blue (20 uL/well) (Invitrogen, Cat DAL1100) was added for 6 h, and the plates were read with a fluorescence microplate reader at 546/580 nm (excitation/emission). For PBMC proliferation, cells were plated and activated as above but incubated for only 16 h prior to addition of Alamar Blue. Plates were read after 6 h.

| Structure (SMILES) | outcome | AC50 |
| --- | --- | --- |
| O=C(N[C@H]1CN2CCC1CC2)c1ccc2c(c1)OCCO2 | inactive | – |
| NC(=O)CCl | inactive | – |
| COc1ccccc1N | inactive | – |
| C=CC(Cl)CCl (stereo not given) | – | 0.181 µM (active) |
| O=C(CCl)NCO | inactive | – |
| CC(C)(C)c1ccccc1O | inactive | – |
| OCCN(CCO)CCO | inactive | – |
| Cc1ccc2nc3sc(=O)sc3nc2c1 | – | 2.5 µM (active) |
| COCC(=O)N(c1c(C)cccc1C)[C@H](C)C(=O)OC | inactive | – |
| C#CCOC(=O)/C=C(C)/C=C/CC(C)CCCC(C)C (stereo not given) | inactive | – |
| Cc1cc(Cl)ccc1N | inactive | – |
| O=C(O)C1(c2ccc3c(c2)OC[C@H](Cc2ccc(-c4ccccc4)cc2)[C@H]3O)CCCC1 | – | 14 µM (active) |
| CC1(C)[C@H](C(=O)O[C@H](C#N)c2cccc(Oc3ccccc3)c2)[C@@H]1/C=C(\Cl)C(F)(F)F | inactive | 0.525 µM (active) |
| CC(C)N(C(=O)CCl)c1ccccc1 | – | 14.2 µM (active) |
| O=C(O)COc1cc(Cl)c(Cl)cc1Cl | inactive | – |
| Cc1ccccc1OP(=O)(Oc1ccccc1C)Oc1ccccc1C | – | 5.54 µM (active) |
| Cc1cc(Cl)ccc1OC(C)C(=O)O (stereo not given) | inactive | – |
| Cc1cc(C(C)(C)c2ccc(O)c(C)c2)ccc1O | – | 12.2 µM (active) |
| Clc1cccc(Cl)c1 | inactive | – |
| CCOP(=O)(OCC)SCCSCC | inactive | – |

| Structure (SMILES) | outcome | AC50 |
| --- | --- | --- |
| CC(C)=CC1C(C(=O)OCc2cccc(Oc3ccccc3)c2)C1(C)C (stereo not given) | – | 2.81 µM (active) |
| Oc1c(Cl)cc(Cl)cc1Cl | inactive | – |
| OC(Cc1ccccc1Cl)(Cn1[nH]cnc1=S)C1(Cl)CC1 (stereo not given) | – | 11.1 µM (active) |
| [Cl][Sn]([c]1ccccc1)([c]1ccccc1)[c]1ccccc1 | – | 0.209 µM (active) |
| CCOC(=O)C(SP(=S)(OC)OC)c1ccccc1 (stereo not given) | inactive | – |
| c1ccc2sc(SNC3CCCCC3)nc2c1 | inactive | – |
| O=C(Cc1ccccc1)OCCc1ccccc1 | inactive | – |
| CCOC(=O)CCN(SN(C)C(=O)Oc1cccc2c1OC(C)(C)C2)C(C)C | inactive | – |
| CCOP(=S)(OCC)SCS(=O)(=O)C(C)(C)C | inactive | – |
| CCOP(=S)(OCC)OP(=S)(OCC)OCC | – | 20 µM (active) |
| CC(C=O)Cc1ccc2c(c1)OCO2 (stereo not given) | inactive | – |
| Cc1cccc(OP(=O)(Oc2cccc(C)c2)Oc2cccc(C)c2)c1 | inactive | – |
| Clc1cccc(Cl)c1Cl | inactive | – |
| N#CCCC(Br)(C#N)CBr (stereo not given) | – | 20 µM (active) |
| CC(C)O.CC(C)O.OCCN(CCO)CCO.OCCN(CCO)CCO.[Ti] | inactive | – |
| c1ccc(-c2cccc(-c3ccccc3)c2)cc1 | inactive | – |
| CCCCCCCCCCCCN(C)C | inactive | – |
| CC(C)(COCC1CO1)COCC1CO1 (stereo not given) | inactive | – |
| OCCCCO | inactive | – |
